Source: PubChem BioAssay
MBNL1-CUG inh: MBNL1-poly(CUG) RNA binding inhibition; hit rate 0.036% among 280,000; TR-FRET MBNL1-His/biotin-(CUG)12 binding, 665/545 ratio; Potency, µM (doses to about 57.5 µM), for inactives: at the highest dose activity change, negative = inhibition, actives largely listed as inhibitors; Q9NR56; active = well fitted inhibition curve with a large enough effect in the signal ratio, with a control signal flat, not every such curve was filed as active; inconclusive = small, poorly fitted or top-dose-only effect, or effect the other way, or a change in a side signal; inactive = no such curve, though single readings can be large or run the other way; the % refers to the signal ratio; also: potency is read from the fitted curve at half-maximal effect; % is scaled to controls: 0 for no effect and ±100 for the full control effect
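Inhibition of protein-RNA binding appears as loss of TR-FRET between terbium anti-His antibody on MBNL1-His and streptavidin-XL665 on biotin-(CUG)12. Activity is normalized to buffer-only and uninhibited-complex controls.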
uPA surface inh: inhibitors of cell surface uPA generation; cell surface uPA generation assay, qHTS; Potency, µM (series often up to 38.3 µM), for inactives: at the highest dose activity change, negative = inhibition, usual class: inhibitors; hit rate 0.31% among 330,000; AID 540303; active = well fitted inhibition curve with a large enough effect; inconclusive = small, poorly fitted or top-dose-only effect; inactive = no such curve, though single readings can be large or run the other way; tested in mouse RAW 264.7 cells; also: potency is read from the fitted curve at half-maximal effect; % is scaled to controls: 0 for no effect and ±100 for the full control effect; nearly all actives have a fitted effect of over 55% in size
CtBP-E1A blk: blocks the CtBP interaction with E1A | AlphaScreen GST-E1A/His-CtBP binding, 1536-well; hits give low values | activity change, % (concentration not given with the values) | hit rate 0.49% among 340,000 | AID 651724; also: % is scaled to controls: 0 for no effect and ±100 for the full control effect
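Homogeneous bead-based format: GST-tagged E1A captured on glutathione donor beads, His-tagged CtBP on nickel acceptor beads; compounds precede bead addition by 2 h at 37 °C.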
Mito fusion yeast: mitochondrial division inhibition or fusion activation | S. cerevisiae fusion-defective mutant growth rescue, CellTiterGlo 48 h | Potency, µM (series often up to 46.1 µM), without a hit: at the highest dose growth rescue (activation), most hits filed as activators | hit rate 0.23% among 320,000; active = well fitted activation curve with a large enough effect; inconclusive = small, poorly fitted or top-dose-only effect; inactive = no such curve, though single readings can be large or run the other way; also: potency is read from the fitted curve at half-maximal effect; % of control where 0% means no effect; nearly all actives have a fitted effect of over 45% in size
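S. cerevisiae fusion-defective temperature-sensitive mutants (e.g. fzo1-1, mgm1-5) grown 48 h at 37C in YPEG (ethanol/glycerol non-fermentable) medium with 23 nl compound per well; growth rescue read as CellTiterGlo luminescence.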
Six1-Eya2 blk: Six1/Eya2 interaction inhibition; Q15475+O00167; AlphaScreen GST-Six1/His-Eya2 binding, biochemical; hits give low values; activity change, % (test concentration not listed); hit rate 0.56% among 360,000; also: % is scaled to controls: 0 for no effect and ±100 for the full control effect
Target sequence (O00167 whole entry, looked up): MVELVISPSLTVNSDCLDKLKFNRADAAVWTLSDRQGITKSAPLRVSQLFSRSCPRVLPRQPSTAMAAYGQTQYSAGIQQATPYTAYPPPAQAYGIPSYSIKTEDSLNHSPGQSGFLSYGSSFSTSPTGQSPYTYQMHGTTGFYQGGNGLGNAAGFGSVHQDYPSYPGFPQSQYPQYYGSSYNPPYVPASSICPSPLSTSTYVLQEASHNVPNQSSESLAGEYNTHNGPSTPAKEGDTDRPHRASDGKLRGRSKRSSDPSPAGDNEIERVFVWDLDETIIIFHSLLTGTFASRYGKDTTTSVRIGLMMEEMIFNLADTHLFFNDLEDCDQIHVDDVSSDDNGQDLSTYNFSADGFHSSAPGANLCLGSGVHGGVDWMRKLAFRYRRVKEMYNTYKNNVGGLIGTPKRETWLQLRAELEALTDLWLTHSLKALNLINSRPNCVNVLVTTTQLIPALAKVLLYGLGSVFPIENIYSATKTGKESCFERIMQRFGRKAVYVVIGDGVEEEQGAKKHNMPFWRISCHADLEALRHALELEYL
Target sequence (Q15475 whole entry, looked up): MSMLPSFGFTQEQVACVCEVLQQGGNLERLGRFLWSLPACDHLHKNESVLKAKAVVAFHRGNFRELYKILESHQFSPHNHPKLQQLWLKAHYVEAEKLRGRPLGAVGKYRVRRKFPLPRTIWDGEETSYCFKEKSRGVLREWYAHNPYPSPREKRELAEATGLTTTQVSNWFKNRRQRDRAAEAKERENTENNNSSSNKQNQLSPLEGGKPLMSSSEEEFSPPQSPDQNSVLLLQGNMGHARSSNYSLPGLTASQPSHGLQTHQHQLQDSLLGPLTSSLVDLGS
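Six1/Eya2 binding was read as AlphaScreen signal after compounds were pinned into GST-Six1 plus His-tagged Eya2 (5X stock 250/500 nM) in pH 8.0 Tris/NaCl/TCEP buffer, beads added, then incubated 1 h, 37 C, dark.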
Starred values were filed as active, the others as inactive; ? = inconclusive; nt = not tested or not shown; ! = repeats disagree. A selection: hits, their analogues and other compounds. The true share with any hit is near 1.1%. Rule as the data show it, unless noted: active = activity change below about -65%; inconclusive = mostly about -30% to -63%; inactive = weaker than that.

SMILES	MBNL1-CUG inh	uPA surface inh	CtBP-E1A blk	Mito fusion yeast	Six1-Eya2 blk
Cn1c2cc(B(O)O)sc2c2cnn(Cc3c(F)cccc3F)c(=O)c21	nt	nt	nt	-3%	nt
COc1cc(/C=N/NC(=S)Nc2cccc(S(=O)(=O)N(C)C)c2)cc(OC)c1O	?	1%	5	2%	-21
O=c1cc2oc3cc(O)c(O)cc3c(-c3ccccc3[N+](=O)[O-])c-2cc1O	?	?	nt	-30%	-71*
Fc1cccc2sc(Nc3nc4cc5c(cc4s3)OCCO5)nc12	nt	-7%	-10	11µM*	-4
C/C(=N\NC(=O)c1ccc(F)cc1)c1ccccn1	1%	?	nt	-47%	-92*
CC(=O)NC(c1cccs1)c1cc([N+](=O)[O-])c2cccnc2c1O (stereo not given)	?	-10%	-87*	5%	-89*
Cc1c(O)ccc(/C=N/Nc2nc(-c3cccnc3)nc3ccccc23)c1O	nt	?	nt	-5%	-68*
Cc1cccc(OCCC(=O)NNC(=O)c2ccoc2C)c1	nt	1%	nt	0%	1
Cn1c2ccccc2c(=O)c2cc(C#Cc3cccc(N)c3)ccc21	nt	?	-3	?	0
Cn1c2ccccc2c(=O)c2ccc(C#Cc3ccc(N)cc3)cc21	?	6.3µM*	8	7%	12
CC(C)(C)[C@H](NC(=O)c1ccc(N)c(Cl)c1)C(=O)N1CCC[C@H]1C(=O)N[C@H](C#N)Cc1nn[nH]n1	nt	nt	nt	-4%	nt
Cn1c2ccccc2c(=O)c2c(=O)n(-c3ccc(F)cc3)c(-c3cccs3)nc21	300%	-8%	6	-1%	3
c1cc(-c2ccc(N3CCOCC3)cc2)n2ccnc2c1	nt	nt	-15	nt	-2
O=C(Nc1ccccc1)c1ccc(-c2ccc(Br)cc2)o1	113%	-10%	0	16µM*	8
CCCCCCCCCCCCCCCC(=O)NCCO	nt	-12%	4	4.1µM*!	-4
COc1cc2[nH]c(=S)nc(NCc3ccccc3)c2cc1OC	?	-5%	-82*	-6%	-78*
Cc1ccc(Nc2nc(-c3cccnc3)nc3ccccc23)cc1	-3%	-10%	-25	22%	?
CCCCn1c(N)c(N(CC(C)C)C(=O)CC(NC(=O)c2ccccc2Cl)c2ccccc2)c(=O)[nH]c1=O (stereo not given)	nt	nt	-1	nt	12
O=C(O)c1cccc(OCCN2CCCC2=O)c1	-1%	2%	5	0%	1
O=C(NCc1ccccc1)C(c1ccc(-c2ccccc2)cc1)n1c(=O)c(-c2ccco2)nc2ccccc21 (stereo not given)	nt	nt	0	nt	-14
O=C(CNC(=O)c1ccccc1F)N/N=C/c1cc(Br)ccc1OC(=O)/C=C/c1ccco1	nt	-7%	-92*	?	-90*
c1cnc2c(c1)ccc1cccnc12	3%	?	-76*	?	-90*
Cc1ccc(S(=O)(=O)N2CCCCC2)cc1NC(=O)COC(=O)c1ccc(=O)[nH]c1	nt	15%	0	-2%	0
O=C(COc1ccc(Cl)cc1)N/N=C/c1cccc2cccnc12	16%	-5%	?	-4%	?
CC(=O)N1CCN(c2ccc(NCc3ccco3)cc2)CC1	nt	4.5µM*	nt	-10%	nt
SMILES	MBNL1-CUG inh	uPA surface inh	CtBP-E1A blk	Mito fusion yeast	Six1-Eya2 blk
CCCCn1nnnc1C(c1cc2ccccc2o1)N(Cc1ccccc1)Cc1ccccc1 (stereo not given)	nt	nt	7	nt	7
O=[N+]([O-])c1ccc(Cl)c(/C=N/n2c(-c3ccncc3)n[nH]c2=S)c1	?	-2%	-73*	-1%	-79*
O=c1c(Cl)c(N/N=C/c2ccc(Cl)cc2)cnn1-c1ccccc1	nt	11%	nt	8.9µM*	4
COc1ccc(OC)c(NC2=NC3(CCCCC3)N=C(N)N2)c1	8%	-3%	-73*	-2%	-84*
Cc1nnc(SCC(=O)N2c3ccccc3C(C)(c3ccccc3)CC2(C)C)s1 (stereo not given)	nt	-9%	-2	16µM*	-6
C/C(=N\Nc1nccnc1Cl)c1ccc(O)cc1	16%	-10%	-11	-3%	-16
COc1cc(/C=N/NC(=O)CCC(=O)NCc2ccccc2)cc(OC)c1OC	6%	2%	-66*	-1%	-12
Cc1noc(NS(=O)(=O)c2ccc(N/C=C\C(=O)c3ccc(Br)cc3)cc2)c1C	?	-23%	nt	2%	-22
CCCS(=O)(=O)NC(=O)C1(C)CCN(C(=O)c2ccc3c(c2)OCO3)C1 (stereo not given)	nt	nt	8	nt	7
CC(=O)Nc1cccc(C(=O)/C=C/c2cccs2)c1	-8%	-3%	-3	10µM*	2
Fc1cccc(CSc2nc3ccncc3[nH]2)c1	-2%	?	-6	12%	4
CC1CC(C)CN(C(=O)COC(=O)CN2C(=O)c3ccccc3C2=O)C1 (stereo not given)	nt	1%	8	nt	10
Oc1c(C(c2ccccn2)N2CCC(Cc3ccccc3)CC2)cc(Cl)c2cccnc12 (stereo not given)	9%	-14%	-68*	12%	-88*
Cc1cc(F)c(F)c(C(=O)N2CCN(C)CC2)c1Cl	-3%	-5%	-1	-2%	5
COc1ccc(/C=N/N2CCN(c3ccccc3OC)CC2)cc1OC	11%	nt	-3	-5%	-2
Cc1cc(C)c2cc3c(N)c(C(=O)N4CCOCC4)sc3nc2c1	?	-7%	0	1%	0
COc1ccc(OCC(=O)N/N=C/c2cccc3cccnc23)cc1	nt	?	-86*	nt	-80*
O=C1NC(=O)/C(=C/c2ccc3nccnc3c2)S1	nt	nt	nt	9.2µM*	nt
CC(=O)Nc1cc2nn(-c3ccccc3)nc2cc1C	124%	5µM*	nt	0%	-14
O=C1COc2cc(S(=O)(=O)NCc3ccco3)c(Cl)cc2N1	nt	nt	nt	-4%	nt
O=C(N/N=C/c1ccc(O)cc1O)/C(=C/c1ccccc1)CCO	11%	-11%	-92*	-24%	-89*
CN(CC(=O)O)Cc1nc2ccccc2[nH]1	7%	-5%	?	-3%	-76*
CC(C)NC(=O)C1(C)CN(S(C)(=O)=O)CC(=O)N1Cc1cccs1 (stereo not given)	nt	nt	7	nt	24
Nc1nc(-c2ccccc2)c(N=Nc2cccc3ccccc23)s1	?	3%	-93*	10%	-78*
O=c1c2ccccc2nc(N/N=C/c2c(O)ccc3ccccc23)n1O	6%	-13%	-94*	-14%	-90*
O=C(CNC(=O)C(c1ccccc1)c1ccccc1)N/N=C/c1ccc(O)cc1O	-4%	?	-18	4%	?
